Measured values from PubChem BioAssay AID1159580 (chemical genetic matrix, 2015).
Screen size: about 5,500 compounds; about 2,000 (36%) were called active. Another 18% or so got no clear call; they are omitted. No stated cut-off is given here; in the data, active means normalized growth mostly below about 0.91 (no sharp cut-off); inconclusive means no clear call, values can overlap the other calls; inactive means mostly above about 0.92. The list shows a part of the results.

Assay: chemical genetic growth profiling, strain panel (AID 1159580);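 further: tested at 20 µM; growth read once vehicle control cultures reached saturation at 30 °C; 1 = growth at the plate median or of vehicle wells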
Settings: S. cerevisiae deletion strains, growth OD

Measured: normalized growth

C/C(=N/NC(=S)NCC(C)(C)C)c1cc(F)cc(Cl)c1O
active: locus YHR030C, strain SLT2, stronger effect = lower value 0.681 | locus YLR113W, strain HOG1, stronger effect = lower value 0.735 | locus YPL256C, strain CLN2, stronger effect = lower value 0.782
inactive: locus YAR019C, strain CDC15, stronger effect = lower value 0.963 | locus YBL105C, strain PKC1, stronger effect = lower value 0.961 | locus YBR135W, strain CKS1, stronger effect = lower value 0.956 | locus YBR136W, strain MEC1, stronger effect = lower value 0.959 | locus YBR160W, strain CDC28, stronger effect = lower value 0.97 | locus YDL017W, strain CDC7, stronger effect = lower value 0.953 | locus YDL028C, strain MPS1, stronger effect = lower value 0.959 | locus YDL101C, strain DUN1, stronger effect = lower value 0.967 | locus YDL108W, strain KIN28, stronger effect = lower value 0.972 | locus YDL132W, strain cdc53, stronger effect = lower value 0.98 | locus YDL214C, strain PRR2, stronger effect = lower value 0.942 | locus YDR052C, strain DBF4, stronger effect = lower value 0.971 | locus YDR054C, strain cdc34, stronger effect = lower value 0.976 | locus YDR226W, strain ADK1, stronger effect = lower value 0.965 | locus YDR477W, strain SNF1, stronger effect = lower value 0.928 | locus YER123W, strain YCK3, stronger effect = lower value 0.928 | locus YER133W, strain GLC7, stronger effect = lower value 0.955 | locus YFL009W, strain cdc4, stronger effect = lower value 0.966 | locus YFL029C, strain CAK1, stronger effect = lower value 0.953 | locus YFR003C, strain YPI1, stronger effect = lower value 0.963 | locus YFR019W, strain FAB1, stronger effect = lower value 0.992 | locus YFR028C, strain CDC14, stronger effect = lower value 0.961 | locus YGR040W, strain KSS1, stronger effect = lower value 0.922 | locus YGR052W, strain FMP48, stronger effect = lower value 0.938 | locus YGR092W, strain DBF2, stronger effect = lower value 0.716 | locus YHR079C, strain IRE1, stronger effect = lower value 0.784 | locus YHR082C, strain KSP1, stronger effect = lower value 0.964 | locus YHR205W, strain SCH9, stronger effect = lower value 0.941 | locus YIL147C, strain SLN1, stronger effect = lower value 0.963 | locus YJL095W, strain BCK1, stronger effect = lower value 0.852 | locus YJL128C, strain PBS2, stronger effect = lower value 0.952 | locus YJL157C, strain FAR1, stronger effect = lower value 0.936 | locus YJR016C, strain ILV3, stronger effect = lower value 0.961 | locus YJR066W, strain TOR1 (second series), stronger effect = lower value 0.868 | locus YJR066W, strain TOR1, stronger effect = lower value 0.894 | locus YKL048C, strain ELM1, stronger effect = lower value 0.946 | locus YKL067W, strain YNK1, stronger effect = lower value 0.962 | locus YKL101W, strain HSL1, stronger effect = lower value 0.923 | locus YKL193C, strain SDS22, stronger effect = lower value 0.966 | locus YKL203C, strain TOR2, stronger effect = lower value 0.94 | locus YLR133W, strain CKI1, stronger effect = lower value 0.884 | locus YLR403W, strain SFP1, stronger effect = lower value 0.837 | locus YML070W, strain DAK1, stronger effect = lower value 0.941 | locus YMR001C, strain CDC5, stronger effect = lower value 0.961 | locus YMR205C, strain PFK2 (second series), stronger effect = lower value 0.939 | locus YMR277W, strain FCP1, stronger effect = lower value 0.96 | locus YNL006W, strain LST8, stronger effect = lower value 0.972 | locus YNL020C, strain ARK1, stronger effect = lower value 0.837 | locus YNL161W, strain CBK1, stronger effect = lower value 0.956 | locus YNL183C, strain NPR1, stronger effect = lower value 0.947 | locus YNL207W, strain RIO2, stronger effect = lower value 0.962 | locus YNL222W, strain SSU72, stronger effect = lower value 0.959 | locus YNL307C, strain MCK1 (second series), stronger effect = lower value 0.883 | locus YOL078W, strain AVO1, stronger effect = lower value 0.974 | locus YOL136C, strain PFK27, stronger effect = lower value 0.948 | locus YOR061W, strain CKA2, stronger effect = lower value 0.869 | locus YOR119C, strain RIO1, stronger effect = lower value 0.984 | locus YOR231W, strain MKK1, stronger effect = lower value 0.837 | locus YOR329C, strain SCD5, stronger effect = lower value 0.964 | locus YPL031C, strain PHO85, stronger effect = lower value 0.915 | locus YPL153C, strain RAD53, stronger effect = lower value 0.913 | locus YPL204W, strain HRR25, stronger effect = lower value 0.92 | locus YPL209C, strain IPL1, stronger effect = lower value 0.959 | locus YPR025C, strain CCL1, stronger effect = lower value 0.965 | locus YPR106W, strain ISR1, stronger effect = lower value 0.989 | locus YPR111W, strain DBF20, stronger effect = lower value 0.968 | strain NNK1, stronger effect = lower value 0.973 | strain TSCII, stronger effect = lower value 0.956
